Screens deposited in PubChem BioAssay by Pan Lab, Icahn School of Medicine at Mount Sinai.
The sample as a whole holds a higher share of hits than the screen did.
ROC1-CUL1 inh: inhibitors of human ROC1-CUL1 ubiquitin ligase activity; E3 ubiquitin-protein ligase RBX1 (Homo sapiens) + Cullin-1 (Homo sapiens), P62877+Q13616; in vitro K48 di-Ub FRET, acceptor:donor ratio, 45 min; inhibition, % at 10 µM; actives 0.6% (n = 140,000); AID 1347404, 2020; in the data active = inhibition above about 25%
Target sequence (P62877 whole entry, looked up): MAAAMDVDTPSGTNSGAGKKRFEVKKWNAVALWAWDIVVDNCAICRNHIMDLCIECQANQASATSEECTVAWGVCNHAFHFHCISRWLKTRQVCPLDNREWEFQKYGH
Target sequence (Q13616 whole entry, looked up): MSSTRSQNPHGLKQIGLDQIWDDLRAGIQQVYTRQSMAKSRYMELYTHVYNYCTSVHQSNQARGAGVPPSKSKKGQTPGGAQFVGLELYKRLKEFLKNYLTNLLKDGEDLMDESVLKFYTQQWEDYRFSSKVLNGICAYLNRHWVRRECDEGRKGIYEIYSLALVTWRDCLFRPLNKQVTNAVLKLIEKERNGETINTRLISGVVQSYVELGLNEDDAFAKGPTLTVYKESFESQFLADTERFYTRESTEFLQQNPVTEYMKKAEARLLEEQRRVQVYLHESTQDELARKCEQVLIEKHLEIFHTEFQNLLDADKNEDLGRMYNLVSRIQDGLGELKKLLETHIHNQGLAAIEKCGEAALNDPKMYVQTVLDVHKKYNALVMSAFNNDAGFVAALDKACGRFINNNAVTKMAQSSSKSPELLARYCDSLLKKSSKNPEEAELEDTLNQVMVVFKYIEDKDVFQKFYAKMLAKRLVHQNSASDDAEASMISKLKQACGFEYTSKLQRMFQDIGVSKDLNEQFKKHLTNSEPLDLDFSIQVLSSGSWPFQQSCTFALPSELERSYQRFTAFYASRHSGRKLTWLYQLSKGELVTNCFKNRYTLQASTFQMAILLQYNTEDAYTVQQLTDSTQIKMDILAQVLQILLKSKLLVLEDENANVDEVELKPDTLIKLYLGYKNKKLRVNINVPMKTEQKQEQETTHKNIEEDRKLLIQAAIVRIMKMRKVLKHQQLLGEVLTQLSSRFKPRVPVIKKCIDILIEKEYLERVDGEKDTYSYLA
Active calls of the source: *.

SMILES | ROC1-CUL1 inh
CCNc1nc(NCC)nc(OCCNC(=O)COc2ccc(Cl)cc2Cl)n1 | 13
Cc1ccc(C2C(C(=O)c3cc4ccccc4o3)C(=O)C(=O)N2c2nnc(SCc3cccc4ccccc34)s2)cc1 (stereo not given) | -9
CCCCCOc1ccc(C2C(C(=O)c3cc4ccccc4o3)C(=O)C(=O)N2c2nc(C)c(C(C)=O)s2)cc1OC (stereo not given) | 1
CCC1=C(C#N)C(=S)N=C2CCCC21 (stereo not given) | -2
CCCOc1ccccc1/C=C1/C(=O)NN(c2ccc(I)cc2)C1=O | 10
CC(C)Oc1c(-c2ccco2)c(=O)c1=O | 69*
CC1=C(C#N)C(=O)NC(=O)/C1=C/c1ccc(-c2ccc(Cl)c(C(=O)OC(C)C)c2)o1 | 86*
COc1cc(C2CC(C34CC5CC(CC(C5)C3)C4)=NC(=S)N2)cc(OC)c1OC (stereo not given) | 14
CN(C)c1ccc(/C=C2\C(=O)NN(c3ccccc3)C2=O)cc1Br | -4
CCC(C)c1ccc(OCCOc2ccc(/C=C3/C(=N)N4N=C(COc5ccccc5)SC4=NC3=O)cc2OC)cc1 (stereo not given) | 0
O=C1NN(c2ccccc2)C(=O)/C1=C/c1cc(Cl)ccc1OCc1ccc(Cl)cc1 | 41*
O=C(N/N=C/c1ccc(Cl)cc1Cl)c1ccc(O)c(O)c1 | 4
CCCCNC(=O)c1nnn(-c2cc(C)cc(C)c2)c1C | 4
Cc1ccc(OCCCOc2c(Cl)cc(Cl)cc2/C=C2\C(=O)NN(c3ccccc3)C2=O)cc1 | 77*
Cc1cccc(N2C(=O)/C(=C/c3cccn3-c3ccc(Cl)cc3)C(=O)NC2=S)c1C | -2
COCCCN1C(=O)CC(CC(=O)N2CCN(c3ccccc3)CC2)(c2ccccc2OC)C1=O (stereo not given) | 5
CC[n+]1c(/C=C/c2ccc3c(c2)c2ccccc2n3C)ccc2ccccc21 | 69*
COC(=O)c1ccc(-n2c(C)ccc2C)cc1 | 1
COc1cccc(C2C3=C(N=c4s/c(=C/c5ccc(O)c(OC)c5)c(=O)n42)c2ccccc2CC3)c1 (stereo not given) | -4
Cc1ccc(C)c(S(=O)(=O)NCc2ccc(C(=O)Nc3ccc4c(c3)OCCO4)cc2)c1 | 4
Nc1sccc1C(=O)c1ccccc1 | 8
O=C(O)C1=NN(c2ccccc2)C(=O)/C1=C\c1ccc(Cl)cc1Cl | 40*
NC(=O)CSc1nc(N2CCOCC2)nc(N2CCOCC2)n1 | 50*
CCOC(=O)c1ccc(NC(=O)CSc2nnc(-c3ccc(Cl)cc3)n2N)cc1 | 10
CC1CCc2c(sc(NC(=O)c3ccc([N+](=O)[O-])cc3)c2C(=O)OC(C)C)C1 (stereo not given) | -3
SMILES | ROC1-CUL1 inh
CCOC(=O)c1ccc(-c2ccc(/C=C3/C(=N)N4N=C(c5ccc(C)cc5)SC4=NC3=O)o2)cc1 | 2
CC(=O)c1ccc(N=CC2C(=O)NC(=O)N(c3ccc(C)cc3)C2=O)cc1 (stereo not given) | 1
O=C1Oc2ccc3ccccc3c2C(=O)C1CC1C(=O)Oc2ccc3ccccc3c2C1=O (stereo not given) | 32*
Nc1nc(-c2cccc(Br)c2)cs1 | 5
O=C1/C(=C/c2ccc(O)cc2)CS(=O)(=O)c2ccccc21 | 6
Cc1ccc(N2NC(=O)/C(=C/c3ccc(F)cc3)C2=O)cc1Cl | 50*
O=S1(=O)c2ccccc2CC(Cl)c2cc(Cl)ccc21 (stereo not given) | 0
CCOc1ccc(C(C)NCC(=O)Nc2nc(-c3ccc(Br)cc3)cs2)cc1 (stereo not given) | 2
O=C1/C(=C/c2ccccc2OCc2ccccc2Cl)C(c2ccccc2)=NN1c1ccc([N+](=O)[O-])cc1 | -3
COc1ccc(C2c3c(nn(-c4ccccc4)c3-c3ccc(Cl)cc3)C(=O)N2c2ccccc2)cc1 (stereo not given) | -3
COc1cccc(CNc2ccc(N3CCOCC3)cc2)c1OC | 11
CCOc1ccc(S(=O)(=O)Nc2ccc(S(=O)(=O)Nc3cccc4ccccc34)cc2)cc1 | 3
Cc1cccc(OCc2nnc(SCC(=O)Nc3cccc(C(=O)O)c3)n2C)c1 | -4
C=CCn1c(SCC(=O)Nc2ccc(NC(C)=O)cc2)nc2sc3c(c2c1=O)CCC3 | 9
O=C(N/N=C/c1cccc(O)c1O)c1ccccc1O | -2
CCOc1ccc(C(=O)NCC2COc3ccccc3O2)cc1 (stereo not given) | 3
N=c1c2sc3nc(-c4cccs4)cc(C(F)(F)F)c3c2ncn1N | 39*
Cc1ccc(C(=O)Nc2ccc(F)cc2)cc1S(=O)(=O)N1CCOCC1 | -4
COc1cc(/C=C2\C(=O)N(c3ccc(C)cc3)N=C2C)ccc1OCC(=O)Nc1ccc(C(=O)O)cc1 | -2
COc1ccc(C(=O)Nc2nc3c(s2)Cc2cc(OC)ccc2-3)cc1 | 40*
Cc1ccc2nc(-c3ccccc3OC(C)C)cc(C(=O)O)c2c1 | -2
O=C1S/C(=C\c2cc(Br)cc(Br)c2O)C(=O)N1c1ccc(Cl)cc1 | 31*
COC(=O)c1c(C)sc(-c2c(-c3ccc4c(c3)OCCO4)[nH]c3c2c(=O)n(C)c(=O)n3C)c1O | 13
CCc1ccc(C2C(C(=O)c3ccc4c(c3)CC(C)O4)C(=O)C(=O)N2CCOC)cc1 (stereo not given) | 15
COCCC(=O)N(CCN1CCCCC1)CC1CCCN(C2CCCC2)C1 (stereo not given) | -2
SMILES | ROC1-CUL1 inh
Nc1nc2cc(N)c(N)cc2s1 | 93*
COCCn1cc(C(=O)NCC2(c3ccccc3)CCCC2)c(=O)c(C(=O)N2CCC(C)CC2)c1 | 3
CCOc1ccc(-n2nnc(C(=O)Nc3ccc(N4CCN(C)CC4)cc3)c2C)cc1 | 3
CC1(C)CNC(=O)C=C(c2ccccc2)C1 | -1
CCN=C1CC=CC=C(C(=O)/C=C/c2ccc(Cl)cc2Cl)C1=O | 4
CCc1ccc(S(=O)(=O)N2CCN(C(=O)c3cccs3)CC2)cc1 | -1
O=C(O)c1cc2ccoc2cc(C(=O)O)c1=O | 100*
COc1ccc(/C=C2/C(=O)N(c3ccccn3)N=C2C)c(OC)c1 | 14
COc1ccc(S(=O)(=O)NCc2ccco2)cc1C(=O)O | 2
C=CCn1c(=O)c2c(nc3n2C(C)C(C)=NN3CC(=C)C)n(C)c1=O (stereo not given) | -3
CC(=O)N1CCc2cc(S(=O)(=O)NC(CC(C)C)C(=O)NCCc3cccc(C)c3)ccc21 (stereo not given) | 44*
COc1cc(/C=C2/C(=O)N(c3cccc(Cl)c3)N=C2C)ccc1OC(=O)c1cccs1 | -9
N=C1/C(=C\c2ccc(-c3ccccc3Cl)o2)C(=O)N=C2SC(Cc3cccs3)=NN12 | 0
Cn1ccnc1Sc1ccc([N+](=O)[O-])c(Sc2nccn2C)n1 | 3
CC(C)n1ncnc1NC(=O)NCc1cccc(OC(F)(F)F)c1 | 10
Cc1ccc(-c2cc(-c3ccccc3)c3c(N)c(C(=O)Nc4c(C)cc(C)cc4C)sc3n2)cc1 | -3
COc1ccc2cc(-c3[nH]ncc3CN3CCC[C@H]3CO)ccc2c1 | 4
COc1cc(CO)cc(Br)c1OCC(=O)O | -1
Cc1ccc(Sc2cc(NS(=O)(=O)c3ccccc3)c3ccccc3c2O)cc1 | 70*
